# According to ChEMBL document CHEMBL3988442, “University of Dundee, Small-Polar-MMV Screening Library” (2021):
# Assays:
# [1] = molecular target: T1, Aspartate--tRNA(Asp/Asn) ligase (Mycobacterium tuberculosis (strain ATCC 25618 / H37Rv)) (UniProt P9WFW3); assay: Assay for Asp RNA synthetase-1 from Mycobacterium tuberculosis; format: functional; set-up: scale not given: direction of the effect not stated beside the values; conditions: 30 µM; also: in the data most compounds retested in dose-response had high values
# T1 sequence (whole entry): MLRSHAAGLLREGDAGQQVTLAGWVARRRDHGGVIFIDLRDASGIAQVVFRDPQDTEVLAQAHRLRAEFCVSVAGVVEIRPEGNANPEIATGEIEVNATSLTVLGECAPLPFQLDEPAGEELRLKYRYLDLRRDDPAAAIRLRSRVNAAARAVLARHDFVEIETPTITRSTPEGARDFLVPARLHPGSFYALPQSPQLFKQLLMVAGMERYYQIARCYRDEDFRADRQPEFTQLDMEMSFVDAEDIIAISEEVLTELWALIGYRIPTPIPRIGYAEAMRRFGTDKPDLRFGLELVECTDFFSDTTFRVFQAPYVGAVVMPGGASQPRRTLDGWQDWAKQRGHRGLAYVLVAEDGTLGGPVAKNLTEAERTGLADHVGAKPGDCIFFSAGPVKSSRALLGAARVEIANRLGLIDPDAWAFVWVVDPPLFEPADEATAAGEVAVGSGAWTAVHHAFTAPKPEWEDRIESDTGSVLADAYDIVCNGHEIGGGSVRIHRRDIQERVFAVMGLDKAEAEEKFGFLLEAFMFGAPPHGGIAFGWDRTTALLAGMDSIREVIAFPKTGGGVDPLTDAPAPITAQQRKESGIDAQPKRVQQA
# [2] = molecular target: Shiga toxin 2 (Escherichia coli O157:H7) (UniProt P09385+P09386); assay: E. coli 0.157:H7 Shiga Toxin SOP - stx2 screening assay; format: functional; set-up: scale not given: direction of the effect not stated beside the values; conditions: 30 µM
Compound,Percent Effect [1] [%],Percent Effect [2] [%]
O=C1CCC2(CCN(Cc3ccc(F)cc3)CC2)N1Cc1ccccc1,-0.182,6.77
Cn1c(Cn2ccnc2)nnc1C1CCN(Cc2cccnc2N)CC1,-2.34,-12.5
O=C(NCCNc1ccc(C(F)(F)F)cn1)c1cncc(Br)c1,3.26,28.2
O=C1[C@@H]2CCN(Cc3ccoc3)C[C@@H]2OCCN1c1ccccc1,-0.779,4.03
CS(=O)(=O)NCc1ncn2c1CN(C(=O)CC1CCCC1)CCC2,-2.09,-6.05
O=C(Nc1nncs1)NC1CCc2ccccc21 (stereo unspecified),1.46,-33.6
O=C(NCCNc1ncccn1)C1CC(=O)N(CC(F)(F)F)C1 (stereo unspecified),-6.31,20.8
COc1ccc(CNCCc2cc(F)cc3c2OCOC3)cc1O,3.65,-23.1
Cc1nc(C)n(C2CCCN(C(=O)c3cnc[nH]3)C2)n1 (stereo unspecified),-5.96,9.84
N#Cc1ccc(N2CCCN(C(=O)CC3CCCO3)CC2)cc1 (stereo unspecified),4.84,11.8
CC(=O)N1CC(Cc2nccc3ccn(C)c23)C1,1.31,-32.1
CC(=O)N1CCN(C(=O)C2SCCc3sccc32)CC1 (stereo unspecified),-0.324,-46
CN(C(=O)c1ccccn1)c1nc2c(s1)CCc1c-2cnn1C,50,-76.1
CCc1csc(C2CCCN(C(=O)C3=NN(CC)C(=O)CC3)C2)n1 (stereo unspecified),-5.86,-21.6
Cc1cc(C)c2cc(CNCC3CCCO3)c3nn(C)c(=O)n3c2c1 (stereo unspecified),1.03,3.55
COCCNC(=O)C[C@@H]1COC[C@H]2CN(C(=O)c3cnccn3)C[C@@H]12,-8.37,-20.7
Cc1cncc(C(=O)N2CCCCC2c2nc(C)cs2)c1 (stereo unspecified),-9.59,-42.4
Cc1n[nH]c(C2CN(C(=O)CCc3ccsc3)CCO2)n1 (stereo unspecified),3.08,-2.19
